Assay outcomes deposited in PubChem BioAssay by National Center for Advancing Translational Sciences (NCATS).
Compounds with a hit are over-represented: about 5.5% of the library has one in this group of screens.
CtBP-E1A inh – qHTS Assay for Inhibitors of the CtBP/E1A Interaction; actives 0.49% (n = 340,000); AlphaScreen GST-E1A/His-CtBP binding, 1536-well; hits give low values; activity change, % (no concentration beside the values); AID 651724, 2012; CtBP / adenovirus E1A interaction (AlphaScreen); in the data active = activity change below about -65%; inconclusive = mostly about -30% to -63%; note: % is set by controls: 0 for no effect and ±100 for the full control effect
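Homogeneous bead-based format: GST-tagged E1A captured on glutathione donor beads, His-tagged CtBP on nickel acceptor beads; compounds precede bead addition by 2 h at 37 °C.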
CBFb-RUNX1 inh – qHTS Assay for Compounds Blocking the Interaction Between CBF-beta and RUNX1 for the Treatment of Acute Myeloid Leukemia | AlphaScreen CBFb-His/RUNX1-biotin binding, biochemical | Runt-related transcription factor 1 (Homo sapiens) + Core-binding factor subunit beta … | AID 1477, 2009 | 230,000 tested, under 10 active | Potency, µM (titrated, usually from 59.8 µM), for inactives: at the top dose activity, negative = inhibition, most hits filed as inhibitors; note: % of control where 0% means no effect
Target sequence (Q01196 whole entry, looked up): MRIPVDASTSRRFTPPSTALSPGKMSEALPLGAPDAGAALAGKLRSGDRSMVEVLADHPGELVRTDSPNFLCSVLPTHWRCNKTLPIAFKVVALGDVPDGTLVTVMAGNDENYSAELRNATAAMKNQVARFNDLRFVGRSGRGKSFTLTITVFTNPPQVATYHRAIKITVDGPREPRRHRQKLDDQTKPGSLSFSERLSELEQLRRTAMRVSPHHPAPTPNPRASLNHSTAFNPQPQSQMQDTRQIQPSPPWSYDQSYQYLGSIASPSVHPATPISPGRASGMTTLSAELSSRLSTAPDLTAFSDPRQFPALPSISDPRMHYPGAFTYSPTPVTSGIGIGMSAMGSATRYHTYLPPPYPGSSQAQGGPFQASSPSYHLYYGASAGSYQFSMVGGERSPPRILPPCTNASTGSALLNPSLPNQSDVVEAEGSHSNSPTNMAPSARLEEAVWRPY
Target sequence (Q13951 whole entry, looked up): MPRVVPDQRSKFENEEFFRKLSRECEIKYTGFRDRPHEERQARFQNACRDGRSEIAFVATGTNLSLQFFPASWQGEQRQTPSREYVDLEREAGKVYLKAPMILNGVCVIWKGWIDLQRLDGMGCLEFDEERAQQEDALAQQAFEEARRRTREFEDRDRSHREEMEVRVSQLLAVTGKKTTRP
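Read-out: AlphaScreen. Format: His-CBF-beta with biotinylated RUNX1 (30 nM each) preincubated 20 min, compound 15 min, Ni-chelate plus streptavidin beads 90 min; room temperature throughout.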
Six1-Eya2 blk – qHTS Assay for Inhibitors of the Six1/Eya2 Interaction; actives 0.56% (n = 360,000); activity change, % (no concentration beside the values); AlphaScreen GST-Six1/His-Eya2 binding, biochemical; hits give low values; AID 651725, 2012; Homeobox protein SIX1 (Homo sapiens) + Protein phosphatase EYA2 (Homo sapiens), …; in the data active = activity change below about -65%; inconclusive = mostly about -30% to -63%; note: % is set by controls: 0 for no effect and ±100 for the full control effect
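GST-Six1 + His-Eya2 (5X stock: 250/500 nM); Tris pH 8.0, 300 mM NaCl, 0.05% BSA, 0.02% Tween 20; GSH donor/Ni acceptor beads; 1 h 37 °C dark; AlphaScreen readout.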
MBNL1-CUG inh – qHTS Assay for Inhibitors of MBNL1-poly(CUG) RNA binding; TR-FRET MBNL1-His/biotin-(CUG)12 binding, 665/545 ratio; Muscleblind-like protein 1 (Homo sapiens), Q9NR56; actives 0.036% (n = 280,000); AID 2675, 2010; Potency, µM (titrated, usually from 57.5 µM), without a hit: at the highest dose activity change, negative = inhibition, most hits filed as inhibitors; active = well fitted inhibition curve with a large enough effect in the signal ratio, with a control signal flat, not every such curve was filed as active; inconclusive = small, poorly fitted or top-dose-only effect, or effect the other way, or a change in a side signal; inactive = no such curve, though single readings can be large or run the other way; the % refers to the signal ratio; note: potency is the fitted concentration of half-maximal effect; % is set by controls: 0 for no effect and ±100 for the full control effect
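MBNL1-His + Biotin-(CUG)12, cpd titration 92 nM–58 uM; Tb anti-His Ab 0.055 ng/ul, SA-XL665 5 nM (final); 60 min RT; ratiometric 665/545 nm, Ex 340 nm; normalized to buffer and full-complex controls.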
VP16 counter – VP16 counterscreen qHTS for inhibitors of ROR gamma transcriptional activity. Drosophila S2 Gal4-VP16 UAS-luciferase, luminescence, 20 h. Potency, µM (titrated, usually from 53.6 µM), for inactives: top-dose activity, negative = inhibition, actives largely listed as inhibitors. actives 3.5% (n = 310,000);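 note: Gal4-VP16 expression switched on by copper sulfate through the metallothionein promoter; potency is the fitted concentration of half-maximal effect; % is set by controls: 0 for no effect and ±100 for the full control effect; nearly all actives have a fitted effect of over 50% in size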
RORg inh – qHTS for inhibitors of ROR gamma transcriptional activity | Nuclear receptor ROR-gamma (Mus musculus), P51450 | Drosophila S2 Gal4-RORgamma UAS-luciferase reporter, 20 h | Potency, µM (highest dose often 53.6 µM), inactives show at the highest dose activity change, negative = inhibition, most hits filed as inhibitors | actives 5.4% (n = 310,000); note: potency is the fitted concentration of half-maximal effect; % is set by controls: 0 for no effect and ±100 for the full control effect; nearly all actives have a fitted effect of over 60% in size
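Stable Schneider cell line, Gal4 DNA-binding domain fused to ROR gamma, UAS-luciferase. Cmpd 1 hr RT → CuSO4 700 uM final → 20 hr RT → luciferase reagent 10 min → luminescence.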
Active calls of the source: *; ? = inconclusive; nt = no result shown; [ ] = remark or other dose. Unless noted, calls come from the whole dose curve; as a rule, active = well fitted curve in the direction sought with a large enough effect; inconclusive = small, poorly fitted or top-dose-only effect, or another doubt; inactive = no such curve, though single readings can be large; an effect the other way counts as inactive or inconclusive.

SMILES | CtBP-E1A inh | CBFb-RUNX1 inh | Six1-Eya2 blk | MBNL1-CUG inh | VP16 counter | RORg inh
CC(=O)O[C@@H]1[C@@H](O)CN[C@@H]1Cc1ccccc1 | nt | 10.7% | nt | nt | 0.282µM* | 0.501µM*
COc1ccccc1NS(=O)(=O)c1ccc(N/N=C/C=C/c2ccccc2[N+](=O)[O-])c([N+](=O)[O-])c1 | -26.5 | 8.1% | -16.9 | 6.3% | -0.7% | 5.2%
CCCS(=O)(=O)NC(=O)C1(C)CCN(C(=O)c2c(C)noc2C)C1 (centres undefined) | 6.5 | nt | 12.3 | nt | nt | nt
COc1cc(NC(=S)NCc2cccnc2)cc(OC)c1 | 4.0 | -10.9% | 0.3 | nt | -7.2% | ?
CC(C)c1ccc(C(=O)OCC(=O)NC2CCCC2)cc1 | nt | nt | 5.9 | -3.0% | 4.5% | 44.9%
CN(CC(=O)NCc1ccc(F)cc1)S(=O)(=O)c1ccc2c(c1)c(=O)n(C)c(=O)n2C | -12.6 | nt | -6.0 | -14.4% | 4.2% | -0.2%
O=C(NNc1ccccc1)Nc1ccccc1F | -2.2 | nt | -2.2 | 2.2% | 3.3% | 13.6%
CCS(=O)(=O)c1ncc(Cl)c(C(=O)Nc2ccc(C)cc2)n1 | 3.3 | nt | 1.9 | ? | 2µM* | 5.01µM*
Clc1ccc(-c2cnc3n2CCC3)cc1 | -14.5 | 0.9% | -16.1 | -9.9% | -6.1% | 17.8µM*
Cc1snc(SCC(=O)N/N=C(\N)COc2cccc(C(F)(F)F)c2)c1C#N | 1.2 | -1.0% | -0.2 | -10.8% | 6.31µM* | 5.01µM*
Cc1cc(OCCn2ccnc2)cc(C(C)C)c1 | -2.4 | 2.0% | 2.2 | -1.2% | 2.3% | -34.2%
CCN(CC)S(=O)(=O)c1ccc(C(=O)NNc2nc(-c3ccccc3)c3cc(Br)ccc3n2)cc1 | -2.3 | -13.4% | -28.1 | -0.4% | ? | 20µM*
O=C(CNC(=O)c1ccccc1Br)N/N=C/c1ccccc1O | ? | -12.2% | -65.2* | 25.1% | ? | 3.16µM*
Cc1cc(C)c(S(=O)(=O)N/N=C/c2ccc([N+](=O)[O-])o2)c(C)c1 | -5.9 | nt | -2.8 | ? | 20µM* | ?
COc1ccc(NS(=O)(=O)c2ccc(I)cc2)cc1N1CCN(C)CC1 | nt | 18.9% | nt | nt | -4.5% | -11.0%
Cc1ccc(C2=CC(c3ccc(C)cc3)n3ncnc3N2)cc1 (centres undefined) | 4.1 | nt | 0.0 | nt | nt | nt
Cc1ccc(-c2csc(C3C(N)=NC(S)=C(C#N)C34CCCCC4)n2)cc1 (centres undefined) | -17.2 | -29.9% | -19.3 | 5.7% | ? | 5.01µM*
N/C(Cc1ccc(Cl)cc1Cl)=N\OC(=O)Cc1cccs1 | 49.0 | -2.2% | 39.0 | nt | -9.6% | 34.3%
Cc1ccc(C(=O)CSC2=NC(N)=C(C#N)C3(CCCCC3)C2C(N)=O)cc1 (centres undefined) | -3.1 | -22.3% | -0.1 | 14.2% | ? | 8.7%
CN(C)S(=O)(=O)c1ccc(C(=O)Nc2nc(-c3cc4ccccc4o3)cs2)cc1 | -12.5 | -1.6% | -1.3 | -1.5% | 6.31µM* | ?
Cc1ccc(NC(=O)CNC(=O)c2ccc(OC(F)F)cc2)cc1S(=O)(=O)N1CCCCCC1 | 2.3 | nt | -0.4 | nt | nt | nt
COc1ccccc1NC(=S)N1CCN(c2nc(-c3ccccc3)cs2)CC1 | -21.7 | -18.0% | -10.1 | 9.3% | ? | 14.1µM*
COc1ccc2oc(=O)c(C(=O)OCC(=O)c3ccc([N+](=O)[O-])cc3)cc2c1 | nt | -7.3% | nt | 22.5% | 27.0% | 15.9%
C/C(CC(=O)Nc1ccccn1)=N\NC(=O)c1ccc(C)cc1 | -3.2 | -12.2% | 0.5 | -5.7% | -2.1% | -27.8%
CCOC(=O)N1CCC(=NNC(=O)c2ccccc2F)CC1 | 11.9 | 8.6% | 0.8 | 2.2% | 24.1% | -0.6%
CC(=O)c1cnc(Nc2nc(C)c3cc(C)c(C)cc3n2)nc1C | -0.1 | 4.6% | -1.6 | 1.7% | -0.9%[0.365 µM] | 3.55µM*
